# FLuc counter: inhibits or activates purified firefly luciferase, miR-21 counter-screen; P08659; purified FLuc, Km substrates, luminescence inhibition; Potency, µM (doses to about 57.5 µM), for inactives: top-dose activity change, negative = inhibition, actives largely listed as inhibitors; actives 6.9% (n = 360,000); AID 588342;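 note: plate controls were vehicle for no effect and reference inhibitor for full effect; nearly all actives have a fitted effect of over 55% in size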
# Target sequence (P08659 whole entry, looked up): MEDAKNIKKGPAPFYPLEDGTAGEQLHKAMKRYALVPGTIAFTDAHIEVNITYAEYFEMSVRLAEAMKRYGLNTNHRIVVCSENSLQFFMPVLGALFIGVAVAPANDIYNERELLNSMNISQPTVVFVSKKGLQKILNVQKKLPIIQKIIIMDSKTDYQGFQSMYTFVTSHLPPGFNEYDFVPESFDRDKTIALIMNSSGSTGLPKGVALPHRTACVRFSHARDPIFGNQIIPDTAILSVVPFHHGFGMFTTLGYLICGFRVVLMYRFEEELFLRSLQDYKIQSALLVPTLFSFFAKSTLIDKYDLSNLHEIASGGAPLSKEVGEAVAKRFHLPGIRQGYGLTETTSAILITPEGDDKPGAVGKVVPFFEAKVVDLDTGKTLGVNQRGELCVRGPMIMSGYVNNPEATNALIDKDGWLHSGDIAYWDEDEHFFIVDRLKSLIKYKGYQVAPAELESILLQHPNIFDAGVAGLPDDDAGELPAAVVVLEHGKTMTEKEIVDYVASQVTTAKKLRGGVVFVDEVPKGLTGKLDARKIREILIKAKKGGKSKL
#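 Purified P. pyralis luciferase, 10 nM final, with Km-level 10 uM D-luciferin and 10 uM ATP in 50 mM Tris acetate pH 7.5, 10 mM Mg acetate, 0.01% Tween-20, 0.05% BSA; 6-point qHTS titration about 60 µM downward; luminescence read.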
# Rab9 prom act: activates the Rab9 promoter; Huh7 Rab9 promoter-luciferase reporter, luminescence, 24 h; Potency, µM (top dose mostly 9.22 µM), for inactives: at the highest dose activation, negative = inhibition, most hits filed as activators; actives 2.8% (n = 320,000); note: % of control where 0% means no effect; nearly all actives have a fitted effect of over 60% in size
#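 Promoter activation is measured as luciferase luminescence in Huh7 cells stably transfected with a Rab9 promoter–luciferase construct, following 24 h compound exposure at 37 °C and 10 min reagent incubation at ambient temperature.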
# NPC1 promoter act: NPC1 promoter activation; Huh7 NPC1 promoter luciferase reporter, 24 h; actives 2.4% (n = 320,000); Potency, µM (top dose mostly 9.22 µM), inactives show top-dose activation, usual class: activators; note: % of control where 0% means no effect; nearly all actives have a fitted effect of over 60% in size
#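 Quantitative HTS used a cell-based reporter: Huh7 cells stably bearing the NPC1 promoter upstream of luciferase were treated with compounds for 24 h, and promoter activation was read as luminescence.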
# ELG1 genotoxic: inducers of genotoxicity in HEK293T ELG1-luciferase cells. HEK293T ELG1-luciferase reporter, luminescence, 16 h. Potency, µM (series often up to 46 µM), without a hit: at the highest dose activity change, positive = activation, most hits filed as activators. actives 1.3% (n = 330,000). AID 504466; note: % of control where 0% means no effect; nearly all actives have a fitted effect of over 60% in size
#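 After overnight (16 hr) compound treatment at 37 °C, ELG1-luciferase HEK293T cells were lysed with ONE-Glo; luminescence quantified 30 min later at room temperature.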
# SMN2 splice up: SMN2 splice variant enhancement; HEK293 SMN2-luciferase splicing reporter, luminescence, 30-36 h; Potency, µM (titrated, usually from 46.1 µM), without a hit: at the top dose activity change, positive = activation, most hits filed as activators; actives 2.8% (n = 210,000); AID 1458; note: % of control where 0% means no effect; nearly all actives have a fitted effect of over 55% in size
#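 qHTS luciferase splicing reporter: luminescence rises when SMN2 exon 7 is included in transfected HEK293 cells. Compound exposure lasted 30-36 h at 37C, with 4.5 mM final sodium butyrate as control, followed by a ONE-Glo read.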
# Starred values were filed as active, the others as inactive; ? = inconclusive; . = no result given; ! = a repeat was not active; [ ] = remark or other dose. This is a sample that favours compounds with a hit; in the whole collection about 7.5% have one here. Calls come from the whole dose curve; as a rule, active = well fitted curve in the direction sought with a large enough effect; inconclusive = small, poorly fitted or top-dose-only effect, or another doubt; inactive = no such curve, though single readings can be large; an effect the other way counts as inactive or inconclusive. Potency is the fitted concentration of half-maximal effect.
SMILES,FLuc counter,Rab9 prom act,NPC1 promoter act,ELG1 genotoxic,SMN2 splice up
Cc1c(C)n(C)c2ccc(C(=O)NCCCN3CCN(c4ccc(F)cc4)CC3)cc12,5%,-4%,-2%,-9%,.
CCOc1ccc2nc(SCCNS(=O)(=O)c3ccccc3)sc2c1,?,0%,-1%,1%,-42%
Cc1ccc(-c2cc(C(=O)N3CCC(C)CC3)c3ccccc3n2)cc1,4.3µM*,7%,3%,-5%,.
N/C(=N/OC(=O)c1ccccc1Cl)c1nonc1N,8.5µM*,?,20%,?,5%
O=C(NC(=S)Nc1ccc2c(c1)C(=O)c1ccccc1C2=O)c1ccc(F)cc1,17µM*,?,?,?,11µM*
CCOc1ccccc1N1CCN(CC(=O)Nc2nnc(CC)s2)CC1,0%,-3%,0%,-3%,6%
O=C(c1cccs1)c1coc2ccc(O)c(CN3CCOCC3)c12,1%,4%,-3%,0%,7%
Cc1cc(=O)c2cc(C(=O)Nc3ccccc3C)ccc2[nH]1,4%,.,.,.,.
CCc1nnc2c3ccccc3nc(Nc3ccc(F)cc3C)n12,5%,.,.,.,-3%
COC(=O)N/N=C\c1c(C)nn(-c2ccccc2)c1Cl,15µM*,?,?,?,?
Cc1ccc([N+](=O)[O-])cc1NC(=O)C1CCCC1,-1%,-1%,-1%,-2%,.
Clc1ncccc1-c1nnn(-c2ccccc2Br)n1,17µM*,25%,23%,?,.
CCc1nnc(NC(=O)CSc2ccc(-c3cccs3)nn2)s1,11µM*,2%,0%,-14%,-5%
CN(C(=O)CSc1nnc(-c2cccnc2)o1)C1CCCCC1,-2%,-1%,-1%,1%,.
CCN(CC)c1ncnc2c1[nH]c1ccccc12,-19%,-11%,0%,-7%,-67%
Cc1cc(C(F)F)n2nc(C(=O)Nc3sc4c(c3C(N)=O)CCC4)nc2n1,12µM*,-2%,2%,1%,-8%
CCC(=O)Nc1ccccc1C(=O)OCC(=O)c1ccccc1,21µM*,3.5µM*,2.8µM*,?,16µM*
Cc1cc(NS(=O)(=O)c2ccc(NC(=O)Nc3ccc4c(c3)OCO4)cc2)no1,?,21%,17%,8%,?
O=C(NCCc1ccccc1)c1ccco1,?,?,?,?,13µM*
COc1ccc(C(=O)Nc2ccc(N3CCOCC3)cc2)cc1OC,24µM*,10%,23%,16%,9%
COc1ccc(C(=O)Nc2cc(OC)cc(OC)c2)cc1,4.8µM*,1.8µM*,2µM*,?,25µM*
Cc1cccc(NC(=S)N(CCN2CCOCC2)Cc2cc3cc4c(cc3[nH]c2=O)OCO4)c1,2%,-12%,2%,-3%,.
CCOCC(=O)Nc1ccc2c(c1)OCCO2,?,3.2µM*,?,?,?
COc1cccc(-c2nc(SCC(=O)Nc3ccc4c(c3)OCCO4)c(-c3ccccc3)[nH]2)c1,5.4µM*,.,.,.,-20%
CCOc1cc(CNCCO)cc(Br)c1OCc1ccc(Cl)cc1,2%,1%,0%,3%,-11%
SMILES,FLuc counter,Rab9 prom act,NPC1 promoter act,ELG1 genotoxic,SMN2 splice up
Cc1ccc2nc(-c3ccc(NC(=O)C4CCCO4)cc3)[nH]c2c1 (stereo not given),0.6µM*,0.32µM*,0.28µM*,?,0.56µM*
Cc1cc(C(=O)N/N=C/c2cccc(Cl)c2Cl)no1,11µM*,?,?,21µM*,20%
O=C(COC(=O)c1ccc(Cl)nc1)c1ccc2c(c1)OCCO2,0.76µM*,1.6µM*,4µM*,?,-3%
COC(=O)C1=C(O)/C(=C/c2cccc(OC)c2O)N=C1C,15µM*,?,-4%,13%,.
O=C(CC(=O)c1ccccc1)Nc1ccc2c(c1)OCCO2,6.7µM*,1.4µM*,2.5µM*,?,13µM*
CCc1ccc2nc(NC(=O)CCCc3cccs3)sc2c1,?,?,15%,?,2%
CN(C)/C=C1\C(=O)N(c2ccc(Cl)cc2)CS1(=O)=O,17µM*,?,3.2µM*,?,29%
CCc1c2c(nc3ccc(OC)cc13)OC(C)C2 (stereo not given),.,.,.,.,6%
O=C(COC(=O)c1cccs1)NC1CCCCC1,21µM*,5%,2%,-1%,1%
Cc1ccc(C(=O)N2CCN(c3ncnc4c(-c5ccccc5)nsc34)CC2)cc1,-14%,-11%,-4%,-1%,-25%
Cc1ccc2c(c1)/C(=N/OC(=O)c1ccc(F)cc1)CCS2,6µM*,2%,-2%,-3%,6%
Cc1c(/C=N/Nc2nc3ccccc3[nH]2)c2ccccc2n1C,11µM*,?,?,?,.
CC#CC(=O)N1CCCC(Cc2cccc(OC)c2)(C(=O)OCC)C1 (stereo not given),24µM*,?,?,16%,.
COC(=O)CSc1nc2ccc(NC(=O)c3ccccc3C(=O)N3CCOCC3)cc2s1,-4%,1%,-1%,1%,.
O=C(/C=C/N1CCOCC1)c1ccc(-c2ccccc2)cc1,11µM*,3.2µM*,1.8µM*,17%,?
C=CCn1c(SCCNC(C)=O)nc2cc(-c3ccccc3)sc2c1=O,?,10%,7%,10%,.
COc1ccccc1C(C)NC(=O)CCNC(=O)c1ccc(Cl)cc1 (stereo not given),.,.,.,-1%,.
O=C(O)Cn1nc2ccccc2n1,3%,1%,7%,8%,11%
Cc1cc(C)c2nc3s/c(=C/c4ccccc4)c(=O)n3c2c1,?,1.3µM*,?,3%,-2%
Cc1cccc(N/N=C/c2ccncc2)c1,15µM*,?,?,?,.
Cn1cc(C(=O)C(=O)N2CCc3ccccc32)c2ccccc21,1%,2.8µM*,3.2µM*,?,.
O=C(CCc1nnc(C2CCCCC2)o1)NCc1cccc(-n2cccn2)c1,2%,2%,0%,0%,.
O=C(CCN1C(=O)c2ccccc2C1=O)NCCC1=CCCCC1,21µM*,2.5µM*,?,30%,14%
COC(=O)c1ccc(N/C=C/C(=O)c2ccc(OC)c(OC)c2)cc1,-18%,10%,9%,?,-10%
Cc1nn2c(=O)cc(COC(=O)c3c(F)cccc3Cl)nc2s1,?,4µM*,4µM*,?,.

# Screening data: PubChem, National Center for Advancing Translational Sciences (NCATS)
